An excerpt weighted towards active compounds, which were near 4.8% of everything screened.
Wee1 stabilizer: Wee1 degradation inhibitors, primary screen, cell-based, HeLa, Wee1K328M-luciferase, luminescence. AID 1321, 2008. reporter increase, % at 5 µM. HeLa Luc-Wee1K328M stability; 100% = proteasome inhibitor MG132 effect. actives 1.2% (n = 220,000);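 active means activation above the mean of all tested compounds plus 3 SD, set per screening run, cut at about 8.8% in these data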;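 further: cells exposed to compound for 20 h before luminescence read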
Target sequence (P30291 whole entry K328M): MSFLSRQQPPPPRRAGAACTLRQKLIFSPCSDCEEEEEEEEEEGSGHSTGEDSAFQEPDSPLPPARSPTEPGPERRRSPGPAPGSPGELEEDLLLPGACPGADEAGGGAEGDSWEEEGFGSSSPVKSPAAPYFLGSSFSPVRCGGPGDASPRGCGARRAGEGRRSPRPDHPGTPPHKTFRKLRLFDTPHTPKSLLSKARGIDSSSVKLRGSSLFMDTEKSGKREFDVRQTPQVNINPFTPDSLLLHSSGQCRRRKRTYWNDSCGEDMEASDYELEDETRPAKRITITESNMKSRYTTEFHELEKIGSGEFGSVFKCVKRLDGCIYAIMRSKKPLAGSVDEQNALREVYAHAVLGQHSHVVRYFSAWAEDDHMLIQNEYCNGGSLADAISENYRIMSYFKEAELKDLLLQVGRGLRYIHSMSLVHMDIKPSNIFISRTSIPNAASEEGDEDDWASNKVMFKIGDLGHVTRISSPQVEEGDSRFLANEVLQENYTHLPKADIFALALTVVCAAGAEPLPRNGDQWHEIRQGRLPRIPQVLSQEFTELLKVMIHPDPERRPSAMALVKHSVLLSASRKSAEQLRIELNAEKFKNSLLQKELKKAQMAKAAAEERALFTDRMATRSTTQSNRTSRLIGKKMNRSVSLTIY
NF-kB expr up: activators of NF-kB expression in neurons, primary screen, cell-based, HTS. actives 1.6% (n = 190,000). fold change at 12.5 µM. AID 1239, 2008. human neuronal cells, NF-kB reporter expression; hits give high values; in the data active means fold change above about 3.3
APP 5'UTR act: activators of APP 5'UTR luciferase reporter, primary screen, SH-SY5Y cells | AID 1276, 2008 | activation, % at 2 µM | SH-SY5Y APP 5'UTR luciferase reporter, luminescence; zero percent = DMSO vehicle wells | actives 1% (n = 190,000);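 active means activation above a set limit, based on mean plus 3 SD of controls, cut at about 140% in these data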
STAT1 activator: STAT1 signaling activators, primary screen, cell-based, HTS, luciferase reporter; NIH 3T3 STAT1-luciferase reporter, IFN-gamma, luminescence; 100% = IFN-gamma alone, no compound; activation (% of control), % at 5.5 µM; actives 2.6% (n = 200,000);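 active means activation above the screen-wide mean activation plus 3 SD, cut at about 130% in these data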
Hsp70 activator: Hsp70 transcriptional activators, primary screen, cell-based, HeLa, Hsp70 promoter luciferase, luminescence, 10 µM; HeLa Hsp70 promoter luciferase reporter; scaled: vehicle 0, proteasome-inhibitor control 100%; activation, % at 10 µM; actives 0.04% (n = 200,000); AID 1203, 2008;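 active means activation above the mean across all tested compounds plus 3 SD, cutoff set per campaign, cut at about 5.5% in these data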
APP 5UTR inh: inhibitors of APP translation via 5'UTR reporter, primary screen, APP 5'UTR luciferase, SH-SY5Y cells. SH-SY5Y APP 5'UTR-luciferase reporter, luminescence. inhibition, % at 2 µM. actives 0.82% (n = 190,000). AID 1285, 2008;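 active means inhibition above a set limit, derived from the sample mean plus 3 SD, cut at about 45% in these data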
STAT1 activ conf: STAT1 signaling activators, confirmation, cell-based, HTS, luciferase reporter. shares compounds with STAT1 activator. NIH 3T3 STAT1-luciferase reporter, IFN-gamma potentiation, luminescence; 100% = IFN-gamma EC80 alone, no compound. activation (% of control), % at 5.7 µM. actives 97% (n = 1,200);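 active means activation above a set limit carried over from the earlier primary STAT1 screen, cut at about 140% in these data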
NFkB act STAT1ct: NF-kB reporter activators, TNF-alpha stimulated, counter-screen for STAT1 activator project, cell-based, HEK293T, luciferase luminescence; shares compounds with STAT1 activator; 100% = TNF-alpha with vehicle only; activation (% of control), % at 5.7 µM; actives 43% (n = 1,200);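 active means activation above the mean of solvent-only control wells plus 3 SD, set per campaign, cut at about 130% in these data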;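 further: TNF-alpha given at a submaximal dose yielding about 80% of full reporter signal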
STAT3 act STAT1c: STAT3 reporter activation by STAT1 hits, confirmation, counter-screen for STAT1 activator project, U3A cells, luciferase, luminescence; IL-6; cells lack STAT1; 100 = IL-6 alone, no compound effect; actives 46% (n = 1,200); shares compounds with STAT1 activator; activation (% of control), % at 5.7 µM;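 active means activation above the solvent-only control well mean plus 3 SD, set per plate batch, cut at about 110% in these data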;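 further: higher means more STAT3 reporter activation so hits are non-selective activators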
Numbers stand for hits; - = inactive; . = not tested or not shown.

SMILES	Wee1 stabilizer	NF-kB expr up	APP 5'UTR act	STAT1 activator	Hsp70 activator	APP 5UTR inh	STAT1 activ conf	NFkB act STAT1ct	STAT3 act STAT1c
COc1ccc(N/C=C\C(=O)c2ccc3c(c2)OCO3)cc1OC	-	-	-	156	-	-	171	-	-
Cc1ccc(/C(N)=N/OC(=O)c2ccc(C)cc2Cl)cc1	-	-	162	164	-	-	207	-	-
OCCN(Cc1ccccc1)Cc1cccc(C(F)(F)F)c1	-	-	-	-	-	-	.	.	.
COc1cc(NC(=O)CSc2nccc(=O)[nH]2)c(C)cc1[N+](=O)[O-]	-	-	-	-	-	-	.	.	.
Cc1ccc2nc(-c3ccc(NS(=O)(=O)c4ccc(F)c(F)c4)cc3)sc2c1	-	6.5	180	172	-	-	217	137	-
COC(=O)c1ccc(C)c(NS(=O)(=O)c2ccc(C)c([N+](=O)[O-])c2)c1	-	-	-	-	-	-	.	.	.
CCCCCNc1nc(-c2ccccc2)cs1	-	6.4	-	153	-	-	177	-	-
COc1ccc(-c2csc(NC(=O)c3ccccc3C(=O)O)n2)cc1	-	-	-	-	-	-	.	.	.
O=C(NCCc1ccccc1)c1ccc(Cl)nc1	-	-	-	156	-	-	163	-	121
O=C(NCCSc1ccccc1)c1ccc(Br)cc1	-	10	180	157	-	-	205	-	111
CN1C(=O)N(c2cccc3ccccc23)C(n2cncn2)C1(C)C (centres undefined)	-	-	-	-	-	-	.	.	.
CCCc1c(C)[nH]c2ccc(C(=O)O)cc2c1=S	-	.	.	.	.	.	.	.	.
O=c1c2ccccc2nnn1CSc1ccccc1	-	4.3	158	165	-	-	192	-	-
CC1CN(CCCOc2ccc([N+](=O)[O-])cc2)CC(C)O1 (centres undefined)	-	-	-	-	-	-	.	.	.
c1ccc(-c2csc(Nc3ncccn3)n2)cc1	-	-	163	157	-	-	240	-	-
CN1CCN(c2ccccc2NC(=O)c2ccc(F)cc2)CC1	-	.	.	.	.	.	.	.	.
COC(=O)C1=C(N)Oc2cc(C)n(CC3CCCO3)c(=O)c2C1c1ccccc1OC (centres undefined)	-	-	-	-	-	-	.	.	.
Brc1ccc(-c2cn3c(n2)SCC3)cc1	-	5.2	157	166	-	-	199	137	-
O=C1CC(N2CCN(c3nc4ccccc4s3)CC2)C(=O)N1c1ccc(F)cc1 (centres undefined)	-	-	-	-	-	-	.	.	.
Cc1ccc(OCC(=O)N(Cc2cccs2)C2CCS(=O)(=O)C2)cc1C (centres undefined)	-	.	.	.	.	.	.	.	.
Nc1ccc(-n2c(N)c(C(=O)NCc3ccc4c(c3)OCO4)c3nc4ccccc4nc32)cc1	-	.	-	-	-	-	.	.	.
COc1ccc(-c2csc(-c3ccc(C(=O)O)cc3)n2)cc1	10	7.6	-	182	-	-	242	146	144
Cc1ccc2nc(-c3ccc(NC(=O)CSCC(=O)O)cc3)sc2c1	-	.	.	.	.	.	.	.	.
CCOC(=O)CSc1ncnc2c1cnn2-c1ccccc1	-	-	-	-	-	-	.	.	.
Cc1nc(-c2ccc(NC(=O)c3ccccc3Br)cc2)cs1	-	4.8	-	151	-	-	174	-	-
SMILES	Wee1 stabilizer	NF-kB expr up	APP 5'UTR act	STAT1 activator	Hsp70 activator	APP 5UTR inh	STAT1 activ conf	NFkB act STAT1ct	STAT3 act STAT1c
Cc1ccc2nc(-c3ccc(NC(=O)CCN4C(=O)c5ccccc5C4=O)cc3)sc2c1	-	7.4	-	160	-	-	153	-	-
COCCNc1nc(-c2cc3ccccc3o2)cs1	-	8.1	180	194	-	-	230	-	-
Cc1ccc(OCc2nc(-c3ccccc3)no2)c(C)c1	-	5.2	-	163	-	-	185	-	-
Cc1cc(NC(=O)Nc2ccccc2F)ccc1Br	-	6.7	213	181	-	-	232	141	112
CC(C)(C)n1nnnc1C(c1cccc(C#N)c1)N1CCN2CCCC2C1 (centres undefined)	-	-	-	-	-	-	.	.	.
c1ccc(-n2c(-c3ccco3)nnc2N2CCOCC2)cc1	-	-	-	-	-	-	.	.	.
Cc1cc(O)c(C2=Nc3ccccc3SC(c3ccc(Cl)cc3)C2)c(=O)o1 (centres undefined)	-	-	-	-	-	-	.	.	.
Cc1ccc(S(=O)(=O)NC(=O)COc2ccccc2)cc1	-	-	-	-	-	-	.	.	.
O=C(CNC(=O)c1ccc(S(=O)(=O)N2CCCC2)cc1)N/N=C/c1ccccc1Cl	-	-	-	-	-	-	.	.	.
Cc1ccc(Nc2nc(C3CC3)cs2)cc1	-	8.8	239	151	-	-	228	-	-
CCCCCn1c(SCC2CCCO2)nc2cc(C(=O)N3CCC(C(N)=O)CC3)ccc2c1=O (centres undefined)	-	-	-	-	-	-	.	.	.
COC(=O)Nc1ccc(S(=O)(=O)N2CCCCC2C(=O)O)cc1 (centres undefined)	-	-	-	-	-	-	.	.	.
CCCOc1ccc(CNC(=O)Cn2ncc3ccccc32)cc1	-	.	.	.	.	.	.	.	.
Cc1nc(-c2ccc(NC(=O)c3ccccc3C)cc2)cs1	-	5.1	-	159	-	-	178	-	-
Cc1ccc(OCCOc2cccc3ccc(C)nc23)c([N+](=O)[O-])c1	-	-	-	-	-	-	.	.	.
CCN(CC)c1ccc2cc(-c3nnc(-c4ccccc4)o3)c(=O)oc2c1	-	-	-	155	-	-	185	137	126
Cc1ccc(S(=O)(=O)NCCNC(=O)c2nonc2N)cc1	-	-	-	-	-	-	.	.	.
CC(=O)OCCCN1c2ccccc2Nc2nnc(-c3ccccc3)cc21	9.1	-	171	158	-	-	192	-	-
O=C(O)C(=O)/C(=C\c1cccc2ccccc12)c1ccc2ccccc2n1	-	-	-	-	-	-	.	.	.
O=C(O)c1ccc(-c2nc(-c3ccc(Cl)cc3)cs2)cc1	-	6.3	241	181	-	-	241	135	135
Cc1ccc(NC(=O)c2noc3c2CCCCC3)cc1	-	8.1	140	156	-	-	243	136	-

Screening results (PubChem)
